Measured values published in PubChem BioAssay AID1209 (Sanford-Burnham Center for Chemical Genomics, 2008).
The whole screen tested about 190,000 compounds, of which about 810 (0.43%) were called active. Cut-off read from the data, not from the text of the source: active = inhibition above about 50%; inactive = the rest. Shown is part of a subset that was picked to be rich in actives.

target: Mannose-6-phosphate isomerase (Homo sapiens) (UniProt P34949); assay: MPI enzyme activity inhibition – biochemical, fluorescence intensity, coupled assay, primary screen (AID 1209); settings: purified PMI enzyme, at 20 µM, active compounds read high;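 note: plate controls were DMSO vehicle for no effect and wells lacking substrate for full effect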
Sequence (P34949 whole entry, looked up): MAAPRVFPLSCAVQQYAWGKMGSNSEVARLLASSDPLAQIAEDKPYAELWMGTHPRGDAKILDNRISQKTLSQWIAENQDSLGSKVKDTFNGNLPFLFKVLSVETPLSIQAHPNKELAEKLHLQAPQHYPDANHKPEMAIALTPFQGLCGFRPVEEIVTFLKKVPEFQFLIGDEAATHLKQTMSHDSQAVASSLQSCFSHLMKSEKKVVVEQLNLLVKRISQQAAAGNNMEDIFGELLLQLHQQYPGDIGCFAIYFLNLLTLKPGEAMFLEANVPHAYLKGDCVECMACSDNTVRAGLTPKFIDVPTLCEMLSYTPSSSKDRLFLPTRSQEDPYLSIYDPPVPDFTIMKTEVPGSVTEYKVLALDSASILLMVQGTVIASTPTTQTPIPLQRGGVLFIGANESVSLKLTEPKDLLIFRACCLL

inhibition, inactive:
CCOc1ccc(/C=C2\SC(=S)NC2=O)cc1OC -12%
CCCCn1c(=S)[nH]c2ccc(N3CCOCC3)cc2c1=O -8.1%
CSc1nc2sc(-c3ccccc3)cc2c(=O)n1N -6.6%
COC(=O)c1ccc(NC(=S)NCCCN2CCCC2=O)cc1 -0.7%
COc1ccc(NC(=S)Nc2ccc3snnc3c2)cc1 25%
CN1CSC2=C(C#N)C(c3cccc(OCc4ccccc4)c3)CC(=O)N2C1 (stereo not drawn) 29.7%
O=C(CSc1nnnn1C1CCCC1)Nc1cccc(NC(=O)c2ccco2)c1 8.3%
CC1=NN(c2ccc(S(=O)(=O)O)cc2C)C(=O)C1 -63.6%
CCc1ccc(C(=O)CSc2ncn[nH]2)cc1 42.1%
O=C(Cn1cc2c(n1)CCCC2)NCC1CCCO1 (stereo not drawn) 3.4%
C[n+]1ccc(/C=C/c2ccccc2O)c2ccccc21 12.3%
COc1ccc(OC)c(C(=O)COC(=O)c2cc(C)oc2C)c1 -24.4%
O=c1cc(-c2ccccc2)c2ccccc2[nH]1 9.9%
CCOCC(=O)Nc1nc2ccc(OCC)cc2s1 -3%
S=c1sc2c(Cl)ncnc2n1-c1ccccc1 -30.4%
CC(=O)c1ccc(NC(=S)N2CCN(CCN3C(=O)c4cccc5cccc(c45)C3=O)CC2)cc1 10.7%
COc1cccc(CNC(=O)C(c2ccc(Cl)cc2)C(C)C)c1 (stereo not drawn) 10.2%
CC(C)CN(C(=O)CN1CCC(C)CC1)c1c(N)n(CC(C)C)c(=O)[nH]c1=O -5.2%
CC(C(=O)Nc1nc2ccccc2s1)n1cc([N+](=O)[O-])cn1 (stereo not drawn) 11.5%
O=S(=O)(c1cccs1)N1CCN(c2ccccn2)CC1 5.9%
COc1ccc(N2C(=O)/C(=C/N(C)C)NC2=S)cc1 6.1%
S=c1[nH]nc(-c2cccnc2)o1 -18.4%
O=[N+]([O-])c1ccc2c(c1)ncn2-c1ccccc1 -3.3%
O=C(O)CC(=O)Nc1ccccc1C(=O)O 0.5%
O=C(NC(=S)Nc1cc(S(=O)(=O)N2CCOCC2)ccc1N1CCOCC1)C1CCCC1 -1.5%
CCc1ccc(C(=O)COC(=O)CCc2nc3ccccc3c(=O)[nH]2)cc1 -28.6%
COC(=O)Cc1cc(=O)n(-c2ccccc2)[nH]1 11%
CCNC(=O)CC1SC(=Nc2ccc(C)cc2)NC1=O (stereo not drawn) -4.7%
CCOC(=O)c1c(NC(=O)Nc2ccc(Cl)cc2)sc(C)c1C 2.4%
O=C(COC(=O)c1cccc(Cl)c1)NCCN1C(=O)CSC1=O -6%
CCOc1ccccc1-c1c2cc(O)c(=O)cc-2oc2cc(O)c(O)cc12 46.2%
Cc1cc(C(=O)N2CCCC(C(=O)c3cccc4ccccc34)C2)nc(C)n1 (stereo not drawn) 6.1%
CCOCCCNC(=O)c1ccc(N2CCOCC2)c(NS(=O)(=O)c2ccc(OC)cc2)c1 -1.6%
CN(/N=C/c1ccco1)C1=NS(=O)(=O)c2ccccc21 10.9%
Fc1ccccc1Cn1c2[n+](c3ccc(C(F)(F)F)cc31)CCCCC2 10.3%
O=C(N/N=C/c1ccc(N2CCOCC2)o1)c1cccc(F)c1 -2.7%
CCOC(=O)COn1c(=O)c(C)[n+]([O-])c2ccccc21 4.8%
O=C(NC1CCCCC1)C(=S)N1CCOCC1 10.9%
Cc1c(-c2ccccc2)[n+](=O)c(-c2ccc(Cl)cc2)c(C)n1[O-] 4.1%
O=C(OC1CCOC1=O)c1cc(-c2ccccc2)nc2ccccc12 (stereo not drawn) 8.9%
O=C1/C(=C\c2ccco2)SC(=S)N1c1ccccc1 22.8%
COC(=O)c1cccc(-n2cnnn2)c1 -6.9%
C/C(=N\NC(=O)c1ccc([N+](=O)[O-])cc1)c1cccc([N+](=O)[O-])c1 3.4%
CC(C)Nc1nc(NC(C)C)nc(N(C)C#N)n1 3.3%
Cc1ccc(OCC(=O)N/N=C/c2ccco2)cc1 -1.5%
COC(=O)/C=C1\SC(=NC(=O)c2ccc(C)cc2)NC1=O 3.6%
Cc1cc(NC(=O)C23CC4CC(C2)CC(n2cnc([N+](=O)[O-])n2)(C4)C3)no1 2.7%
CCc1ccc(NC(=S)Nc2cccc3cnccc23)cc1 40.2%
Clc1ccc2[nH]c3c(c2c1)CCc1cn[nH]c1-3 12.6%
CC(C)CCOc1ccc(C(=O)NCCC(=O)N2CCOCC2)cc1 8.3%
C=CCNc1nc2c(c(=O)[nH]c(=O)n2C)n1CCCCC 2.9%
Cn1c(SCC(=O)C(C)(C)C)nnc1-c1ccncc1 6%
CC1(C)CC2(CC(c3ccccc3F)c3cc(Cl)c(O)cc3O2)NC(=S)N1 (stereo not drawn) -8.2%
CC(C)(CO)NC(=O)CC1C(=O)NCCN1CC(c1ccccc1)c1ccccc1 (stereo not drawn) -1.4%
COCCn1c(=O)[nH]c2cc(C(=O)NCCc3ccc(S(N)(=O)=O)cc3)ccc2c1=O -4.1%
O=c1cc(O)c2sc(Nc3ccc(F)c(Cl)c3)nc2[nH]1 41.4%
CCc1ccc(OCC(=O)NC(C)(C)C)cc1 2.4%
Cc1ccc2sc(C)[n+](CCC(C)S(=O)(=O)[O-])c2c1 (stereo not drawn) 1%
CCCCn1cnc(C(=O)OCC)c1N -3.8%
N#CCCN1CCN(C(=S)c2ccc(-c3ccc(Cl)cc3)o2)CC1 25.7%
COc1ccccc1OCc1nc(-c2cccc([N+](=O)[O-])c2)no1 2.9%
Cc1conc1NC(c1cccs1)c1ccc2cccnc2c1O (stereo not drawn) 13%
CN1CCN(c2ccc(NC(=O)c3ccc(-c4ccc(Br)cc4)o3)cc2)CC1 -0.8%
COc1ccc(CC(=O)OCC(=O)NC(=O)NC(C)C)cc1 9%
O=C(CSc1nnc(-c2ccccc2F)o1)OCc1ccccc1 -0.7%
CN(C)c1ccc(/C=C/C=N/Nc2nc(N3CCOCC3)nc(N3CCOCC3)n2)cc1 7.3%
CCNc1nc(NCC)nc(N/N=C/c2ccc(Br)cc2)n1 -0.7%
COC(=O)c1ccccc1NC(=O)c1ccc(-c2ccccc2F)o1 -1.4%
S=C(Nc1ccccc1)Nn1cnnc1 48.4%
COC(=O)c1ccc[n+](CC(=O)c2ccc(Br)cc2)c1 -34.8%
COc1ccc(-c2cc(C(=O)Nc3sc4c(c3C#N)CCCC4)c3ccccc3n2)cc1 7.1%
O=C(NCCN1CCN(C(=O)c2cccs2)CC1)C(=O)Nc1ccc(Br)cc1 -0.2%
Cc1ccc(-c2nc(N)sc2-c2ccc(C)cc2)cc1 13.3%
CCN1/C(=C/c2cc[n+](C)cc2)C=Cc2cc(C)ccc21 46.3%
COc1ccc(C(=O)OCC[N+]2(C)CCOCC2)cc1 -0.9%
COc1cccc(N(C(=O)Cn2nnc3ccccc32)C(C(=O)NCc2ccco2)c2cccnc2)c1 (stereo not drawn) 1.5%
O=C(COC(=O)c1ccc(Br)cc1)NCc1ccc(F)cc1 -1.2%
CC1CCc2c(sc(NC(=O)COC(=O)c3ccc(O)cc3)c2C#N)C1 (stereo not drawn) 2.3%
COc1ccc(N=c2oc3cc(O)ccc3cc2C(=O)Nc2ccccn2)cc1OC 14.8%
COc1cccc(CNc2ccc(F)c(Cl)c2)c1OC -0.3%

inhibition, active:
COC(=O)c1cccc(-n2[nH]nnc2=S)c1 64.8%
CC(=O)C1=C(c2ccccc2)NC(=O)NC1c1ccc(O)c(O)c1 (stereo not drawn) 61.3%
O=C(c1cnn2c(C(F)F)cc(C3CC3)nc12)N1CCOCC1 53.1%
COc1cc(OC)c(C2CC(=O)N3CN(C)CSC3=C2C#N)cc1OC (stereo not drawn) 59.9%
COc1cccc(NC(=O)C2CC(=O)n3cnnc3S2)c1 (stereo not drawn) 51.1%
CN=c1scc(-c2ccco2)n1/N=C/c1ccc(O)c(O)c1 53%
O=S(=O)(Nc1cc(Sc2ncn[nH]2)c(O)c2ccccc12)c1ccccc1 99.3%
O=c1c2c([N+](=O)[O-])cc([N+](=O)[O-])cc2sn1-c1ccc(Br)cc1 109%
COC(=O)c1sc(=S)n(-c2cc(F)ccc2F)c1N 55.8%
Cc1ccc(N=c2ssnc2Cl)cc1 75.1%
O=C(Nc1cc(S(=O)(=O)N2CCOCC2)ccc1N1CCCCC1)c1cc(-c2ccccn2)nc2ccccc12 52.8%
Cc1cc(=O)c2c(O)c(O)ccc2o1 77.7%
CCOC(=O)c1c(C)oc2c1c(C=NCCC(=O)O)c(O)c1ccccc12 77.4%
CCOC(=O)c1cc(-c2ccccc2)sc1NC(=O)c1ccc(OC)cc1 68.2%
Cc1ccc(-n2nc3cc(C)c(N)cc3n2)cc1 75.3%
CCN(CC)c1ccc(/C=N/Nc2nc3ccccc3[nH]2)cc1 53%
CC(C)N=c1scc(-c2cccs2)n1/N=C/c1ccc(O)c(O)c1O 75.9%
O=C(/C=C/c1ccccc1)Nc1cccc(S(=O)(=O)Nc2ccccc2F)c1 66.1%
